# High-throughput results (PubChem)
# Shown are actives, neighbours in structure and some others; about 7.8% of the full set was active somewhere.
# HCMV antiviral – inhibitors of human cytomegalovirus. HFF cells, HCMV-luciferase reporter, 72 h; stronger effect = lower value. activity change, negative = inhibition, % at 57.5 µM. hit rate 4.5% among 410,000. AID 1259415; in the data active = activity change below about -60%; inconclusive = no clear call, values can overlap the other calls; inactive = above about -39%
#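 Two compound doses tested in HFFs infected with HCMV-luciferase, MOI 1 PFU/cell, 72 h at 37C. Lysate luminescence read with OneGlo; data normalized against buffer-only and 10uM Salinomycin inhibitor controls.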
# HCV inhibitor – HCV inhibition | Potency, µM (doses to about 41.8 µM), actives largely listed as inhibitors | Huh7.5.1 HCVcc-Cre infection, luciferase reporter, 44 h | hit rate 3.4% among 340,000; active = well fitted inhibition curve with a large enough effect; inconclusive = small, poorly fitted or top-dose-only effect, or another doubt; inactive = no such curve, though single readings can be large or run the other way
#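 HCVcc-Cre virus at an moi near 0.5 was added right after compound to cells cultured 4 h from seeding (1,000 cells/well). Luciferase activity was determined 44 h later, 15 min after substrate addition at RT.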
# Lassa entry inh – Lassa virus entry inhibition; Lassa virus pseudotype entry inhibition, cell reporter; Potency, µM (titrated, usually from 37.9 µM), most hits filed as inhibitors; hit rate 1.2% among 300,000; AID 540256; calls by dose curve; tested in HEK293 cells; also: nearly all actives have a fitted effect of over 50% in size
# Vaccinia mCherry – inhibitors of vaccinia virus infection (mCherry reporter signal) | Vaccinia virus mCherry reporter infection, fluorescence | Potency, µM (series often up to 36.5 µM), usual class: inhibitors | hit rate 0.63% among 310,000; calls by dose curve; tested in A549 cells; also: nearly all actives have a fitted effect of over 35% in size
# VACV Venus inh – inhibitors of vaccinia virus (Venus reporter) | Potency, µM (doses to about 36.5 µM), usual class: inhibitors | hit rate 0.46% among 330,000 | AID 720580 | Vaccinia virus Venus reporter expression, fluorescence; calls by dose curve; tested in A549 cells; also: nearly all actives have a fitted effect of over 30% in size
# MARV entry inh – Marburg virus entry inhibition; Potency, µM (highest dose often 37.8 µM), hits mostly inhibitors; Marburg virus pseudotyped entry inhibition, cell reporter; hit rate 1.8% among 300,000; calls by dose curve; tested in HEK293 cells
# A number is an active result; n = inactive; u = inconclusive; x = not tested or not shown; + = active, no number.
SMILES,HCMV antiviral,HCV inhibitor,Lassa entry inh,Vaccinia mCherry,VACV Venus inh,MARV entry inh
Cc1ccc(Cl)cc1N1CCN(CC(=O)NC2CCCc3ccccc32)CC1 (stereo not drawn),n,u,u,n,u,n
CCCNS(=O)(=O)c1cccc(C(=O)NC2CCCc3ccccc32)c1 (stereo not drawn),n,n,18µM,x,x,n
Cc1c(NC(=O)C(C)Sc2nc(N)cc(=O)[nH]2)c(=O)n(-c2ccccc2)n1C (stereo not drawn),-63,n,x,x,x,x
O=C(CCCN1C(=O)/C(=C/c2ccccc2Cl)SC1=S)NNC(=O)c1ccc(Cl)cc1Cl,-64,n,x,n,n,x
COc1ccc2c(c1)c1c(c(=O)n(-c3ccc(C)cc3)c(=O)n1CC(=O)NCc1ccc(C)cc1)n2C,n,x,n,n,n,x
Cc1ccc(CCNC(=O)NCc2noc3ccc(C)cc23)cc1,n,x,n,n,n,x
Cc1ccccc1/C=N/Nc1nc2ccccc2[nH]1,n,n,u,u,n,n
Cc1ccc(C)c(CSC2=NC(C)(C)Nc3ccccc32)c1,u,x,u,n,n,x
COc1cc(-c2ccccc2)nc(N)n1,n,n,11.6µM,x,x,u
C=CCOC(=O)N[C@H](C(C(=O)OC)=C(C)NCc1ccccc1)c1cccc(C(F)(F)F)c1,x,x,u,x,x,n
O=C(CCN1C(=O)/C(=C/c2ccc(F)cc2)SC1=S)N[C@@H](CO)Cc1ccccc1,-64,u,x,x,x,x
COc1ccc(/C=N\NC(=O)c2ccc(-c3ccccc3)cc2)c(OC)c1OC,n,u,u,n,n,n
COc1ccc(-c2cn(-c3ccccc3)c(=S)[nH]2)cc1OC,n,10µM,x,x,x,x
COc1ccc(OC/C(O)=C(\C#N)c2nc3ccccc3[nH]2)cc1,n,n,n,n,n,n
c1ccc(CN(Cc2ccccc2)c2c3c(nc4ncnn24)CCC3)cc1,-94,n,x,x,x,x
CCOc1ccc(CN=C(N)N=C(N)N)cc1Cl,n,u,n,x,u,u
C[n+]1ccc(C(c2c[nH]c3ccccc23)c2cc[n+](C)c3ccccc23)c2ccccc21,x,x,x,n,n,x
Cc1cc(Oc2ccc(C(C)(C)C)cc2)nc(N2CCOCC2)n1,n,n,5.01µM,x,n,n
O=C(Cc1cccs1)N1CCN(c2nc(-c3ccc(Cl)cc3)cs2)CC1,-108,u,n,x,x,u
CCc1cc(/C(Cc2ccccn2)=N\O)c(O)cc1O,u,22µM,n,x,x,n
Clc1cccc[n+]1CCc1ccccc1,x,x,x,n,n,x
O=C(CSc1nnc(-c2ccc(O)cc2)n1Cc1ccco1)c1cccs1,n,n,n,x,x,n
CCC(=O)N1c2ccc(S(=O)(=O)CCC(=O)Nc3ccc(Br)c(C)c3)cc2CC1C (stereo not drawn),-72,x,n,u,n,n
Cc1cccc(CS(=O)(=O)Cc2ccc(C(=O)NCc3ccccc3)o2)c1,n,u,n,n,n,x
Cc1cc(N2CCN(C(=O)Nc3ccc(F)cc3F)CC2)c2ccccc2n1,x,u,u,n,n,n
SMILES,HCMV antiviral,HCV inhibitor,Lassa entry inh,Vaccinia mCherry,VACV Venus inh,MARV entry inh
COc1ccc(-c2cc(NCc3ccc(C)cc3)n3cnnc3n2)cc1,n,x,u,n,n,u
O=[N+]([O-])c1cccc(N=NN(CCO)c2cccc([N+](=O)[O-])c2)c1,n,1.1µM,n,n,n,n
CCC(C)(C)NC(=O)c1ccccc1Oc1ccccc1,-76,n,n,n,n,u
Cc1c(NS(=O)(=O)c2ccccc2)c(=O)n(-c2ccccc2)n1C,n,n,n,x,x,u
Cc1cccc(NC(=O)N2CCN(Cc3ccc(Cl)cc3)CC2)c1,-63,u,u,n,n,u
COc1ccc(OC)c2sc(N(Cc3cccnc3)C(=O)c3ccco3)nc12,+,x,n,n,n,x
COc1cccc(-n2ccnc2SCC(=O)Nc2c(C)cc(C)cc2C)c1,-102.0,x,n,n,n,x
Cn1c(=O)c2c(nc(N3CCN(c4ccccn4)CC3)n2Cc2ccc(Cl)cc2Cl)n(C)c1=O,n,n,n,n,n,n
CCN1CCc2c(sc(-n3cccc3)c2C(C)NC(=O)Nc2ccc(C(=O)OC)cc2)C1 (stereo not drawn),n,x,n,n,n,x
